Laboratory results reported in article PMC11574364.

Legend:
Experiment in all cases: protein domain microarray probed with biotinylated miRNA; Domain array: 20 mM Tris-HCl pH 7.4, 200 mM KCl, 0.2 mM EDTA, 0.05% NP40, 2 ug/ul heparin, overnight 4 C. ORF array: PBS pH 7.0 with RNase inhibitor, 100 ng RNA; high values mean tight binding
Conditions in all cases: ssRNA
VIGILIN(1-5) = VIGILIN(1-5) (Homo sapiens, UniProt Q00341)
RBMX = RBMX (Homo sapiens, UniProt P38159)
DUS2L = biological target: T1, DUS2L (Homo sapiens, UniProt Q9NX74)
T1 sequence: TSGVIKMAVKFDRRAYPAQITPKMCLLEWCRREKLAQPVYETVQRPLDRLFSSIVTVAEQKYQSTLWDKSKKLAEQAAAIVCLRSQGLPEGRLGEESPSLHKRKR

NFAT90(2)/ILF3 = biological target: T2, NFAT90(2)/ILF3 (Homo sapiens, UniProt Q12906)
T2 sequence: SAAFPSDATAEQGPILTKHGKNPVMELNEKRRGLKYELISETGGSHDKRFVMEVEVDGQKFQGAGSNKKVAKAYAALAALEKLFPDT

IGF2BP3(1-2) = IGF2BP3(1-2) (Homo sapiens, UniProt O00425)
Sequence of IGF2BP3(1-2) (O00425 178-364): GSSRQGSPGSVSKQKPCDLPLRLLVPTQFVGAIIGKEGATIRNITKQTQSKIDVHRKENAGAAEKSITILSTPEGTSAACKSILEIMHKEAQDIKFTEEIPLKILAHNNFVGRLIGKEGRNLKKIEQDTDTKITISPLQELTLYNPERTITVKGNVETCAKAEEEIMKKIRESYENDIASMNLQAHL

STAU2(1-2) = biological target: T3, STAU2(1-2) (Homo sapiens, UniProt Q9NUL3)
T3 chain: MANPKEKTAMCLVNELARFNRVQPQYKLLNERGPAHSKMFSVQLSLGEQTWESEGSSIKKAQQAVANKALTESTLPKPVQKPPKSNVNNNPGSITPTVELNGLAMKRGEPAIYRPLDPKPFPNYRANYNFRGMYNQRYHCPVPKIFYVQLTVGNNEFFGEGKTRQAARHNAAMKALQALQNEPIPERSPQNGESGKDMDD

RBM24 = biological target: T4, RBM24 (Homo sapiens, UniProt Q9BX46)
T4 sequence: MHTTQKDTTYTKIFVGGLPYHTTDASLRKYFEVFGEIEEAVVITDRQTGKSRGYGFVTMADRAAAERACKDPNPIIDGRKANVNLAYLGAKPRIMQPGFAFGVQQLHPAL

TNRC4(3) = TNRC4(3) (Homo sapiens, UniProt Q5SZQ8)
Sequence of TNRC4(3) (Q5SZQ8 351-465): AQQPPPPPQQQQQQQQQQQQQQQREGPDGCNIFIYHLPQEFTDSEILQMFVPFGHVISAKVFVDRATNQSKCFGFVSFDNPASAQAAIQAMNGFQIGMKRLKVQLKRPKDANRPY

YTHDF2 = biological target: T5, YTHDF2 (Homo sapiens, UniProt Q9Y5A9)
T5 sequence: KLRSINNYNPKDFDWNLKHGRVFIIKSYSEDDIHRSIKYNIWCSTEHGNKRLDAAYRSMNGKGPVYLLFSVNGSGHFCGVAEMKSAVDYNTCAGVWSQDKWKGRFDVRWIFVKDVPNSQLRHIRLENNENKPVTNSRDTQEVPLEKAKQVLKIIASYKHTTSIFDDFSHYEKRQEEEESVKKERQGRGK

RBM7 = biological target: T6, RBM7 (Homo sapiens, UniProt Q9Y580)
T6 sequence: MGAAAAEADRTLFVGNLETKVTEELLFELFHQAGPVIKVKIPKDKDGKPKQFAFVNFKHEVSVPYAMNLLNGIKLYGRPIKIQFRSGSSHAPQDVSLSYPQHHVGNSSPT

RNPC2 = biological target: T7, RNPC2 (Homo sapiens, UniProt Q14498)
T7 sequence: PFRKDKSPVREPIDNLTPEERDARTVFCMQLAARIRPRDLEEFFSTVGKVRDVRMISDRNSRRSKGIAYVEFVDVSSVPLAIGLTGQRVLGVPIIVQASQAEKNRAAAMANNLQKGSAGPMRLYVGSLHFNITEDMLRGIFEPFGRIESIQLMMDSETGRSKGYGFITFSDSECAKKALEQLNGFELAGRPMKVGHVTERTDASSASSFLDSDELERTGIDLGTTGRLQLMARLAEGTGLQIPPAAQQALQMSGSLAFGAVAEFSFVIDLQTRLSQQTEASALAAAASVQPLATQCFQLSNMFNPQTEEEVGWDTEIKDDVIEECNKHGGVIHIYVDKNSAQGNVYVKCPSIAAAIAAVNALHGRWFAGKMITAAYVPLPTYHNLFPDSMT

RBM12B(4) = biological target: T8, RBM12B(4) (Homo sapiens, UniProt Q8IXT5)
T8 sequence: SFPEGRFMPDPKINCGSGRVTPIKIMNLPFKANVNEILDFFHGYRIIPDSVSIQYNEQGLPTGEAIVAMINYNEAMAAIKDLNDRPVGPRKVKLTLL

RED1(1)/ADARB1 = RED1(1)/ADARB1 (Homo sapiens, UniProt P78563)
SON = biological target: T9, SON (Homo sapiens, UniProt P18583)
T9 sequence: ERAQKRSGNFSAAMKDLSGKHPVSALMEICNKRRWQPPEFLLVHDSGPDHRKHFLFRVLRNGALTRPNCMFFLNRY

KHDRBS1 = KHDRBS1 (Homo sapiens, UniProt Q07666)
Sequence of KHDRBS1 (Q07666 85-210): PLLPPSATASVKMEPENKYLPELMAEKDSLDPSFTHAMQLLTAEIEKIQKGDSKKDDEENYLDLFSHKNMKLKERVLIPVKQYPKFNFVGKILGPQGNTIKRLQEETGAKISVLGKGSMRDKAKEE

RBM3 = RBM3 (Homo sapiens, UniProt P98179)
Sequence of RBM3 (P98179 1-110): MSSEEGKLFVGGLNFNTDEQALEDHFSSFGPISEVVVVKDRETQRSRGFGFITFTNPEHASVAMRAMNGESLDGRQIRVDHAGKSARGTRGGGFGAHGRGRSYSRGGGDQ

YTHDF3 = biological target: T10, YTHDF3 (Homo sapiens, UniProt Q7Z739)
T10 sequence: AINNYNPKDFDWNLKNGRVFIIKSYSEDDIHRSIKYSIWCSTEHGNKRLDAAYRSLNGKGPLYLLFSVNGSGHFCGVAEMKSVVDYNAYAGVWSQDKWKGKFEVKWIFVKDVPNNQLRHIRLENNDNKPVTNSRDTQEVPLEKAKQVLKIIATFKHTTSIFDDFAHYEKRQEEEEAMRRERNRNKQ

NOVA2(1-2) = biological target: T11, NOVA2(1-2) (Homo sapiens, UniProt Q9UNW9)
T11 sequence: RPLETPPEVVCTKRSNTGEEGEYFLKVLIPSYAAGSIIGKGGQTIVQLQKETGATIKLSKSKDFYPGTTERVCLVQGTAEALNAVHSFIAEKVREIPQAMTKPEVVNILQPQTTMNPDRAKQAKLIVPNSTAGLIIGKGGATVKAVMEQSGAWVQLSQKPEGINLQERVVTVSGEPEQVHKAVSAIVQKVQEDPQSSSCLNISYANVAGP

SFRS4 = biological target: T12, SFRS4 (Homo sapiens, UniProt Q08170)
T12 sequence: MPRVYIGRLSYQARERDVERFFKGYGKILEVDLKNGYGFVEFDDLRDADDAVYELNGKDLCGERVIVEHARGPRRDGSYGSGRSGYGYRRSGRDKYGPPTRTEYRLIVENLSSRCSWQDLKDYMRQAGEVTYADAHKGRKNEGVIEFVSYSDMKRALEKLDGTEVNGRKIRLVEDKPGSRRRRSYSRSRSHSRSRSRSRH

RBM44 = biological target: T13, RBM44 (Homo sapiens, UniProt Q6ZP01)
T13 sequence: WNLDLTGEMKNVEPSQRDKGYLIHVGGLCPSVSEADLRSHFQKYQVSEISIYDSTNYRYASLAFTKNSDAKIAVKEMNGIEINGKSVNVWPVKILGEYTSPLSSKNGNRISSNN

Sequence of RBMX (P38159 1-110): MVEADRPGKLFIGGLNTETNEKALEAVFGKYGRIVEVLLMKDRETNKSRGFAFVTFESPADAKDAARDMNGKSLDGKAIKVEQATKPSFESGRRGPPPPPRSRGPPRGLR
Sequence of VIGILIN(1-5) (Q00341 138-534): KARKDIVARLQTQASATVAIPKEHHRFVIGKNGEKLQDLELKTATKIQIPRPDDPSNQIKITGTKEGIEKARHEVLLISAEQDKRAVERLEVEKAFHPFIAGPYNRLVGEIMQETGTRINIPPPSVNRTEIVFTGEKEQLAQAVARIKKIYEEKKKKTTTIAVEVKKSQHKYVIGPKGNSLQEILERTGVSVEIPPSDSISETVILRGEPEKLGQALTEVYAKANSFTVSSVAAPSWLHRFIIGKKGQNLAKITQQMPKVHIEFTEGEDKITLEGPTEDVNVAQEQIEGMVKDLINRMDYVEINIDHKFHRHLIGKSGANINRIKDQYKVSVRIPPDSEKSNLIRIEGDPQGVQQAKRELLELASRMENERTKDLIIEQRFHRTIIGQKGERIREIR

## UGAGGUAGUAGGUUGUGUGGUU
VIGILIN(1-5)
  binding signal: 622 ± 17.6 fluorescence intensity
RBMX
  binding signal: 721 ± 26 fluorescence intensity
DUS2L
  binding signal: 76.1 ± 2.55 fluorescence intensity
NFAT90(2)/ILF3
  binding signal: 45.6 ± 4.09 fluorescence intensity
IGF2BP3(1-2)
  binding signal: 61.2 ± 7.31 fluorescence intensity
STAU2(1-2)
  binding signal: 148.7 ± 0.905 fluorescence intensity
RBM24
  binding signal: 1780 ± 28.1 fluorescence intensity
TNRC4(3)
  binding signal: 324 ± 34.8 fluorescence intensity
YTHDF2
  binding signal: 90.3 ± 14.1 fluorescence intensity
RBM7
  binding signal: 50.2 ± 0.997 fluorescence intensity
RNPC2
  binding signal: 80.9 ± 8.52 fluorescence intensity
RBM12B(4)
  binding signal: 50.1 ± 2.09 fluorescence intensity
RED1(1)/ADARB1
  binding signal: 230 ± 23.8 fluorescence intensity
SON
  binding signal: 24.3 ± 4.36 fluorescence intensity
KHDRBS1
  binding signal: 28.3 ± 5.26 fluorescence intensity
RBM3
  binding signal: 1550 ± 33.7 fluorescence intensity
YTHDF3
  binding signal: 129 ± 9.2 fluorescence intensity
NOVA2(1-2)
  binding signal: 40.2 ± 2.14 fluorescence intensity
SFRS4
  binding signal: 339 ± 8.46 fluorescence intensity

## UGAGGUAGUAGGUUGUAUAGUU
VIGILIN(1-5)
  binding signal: 86.5 ± 26.5 fluorescence intensity
RBMX
  binding signal: 216 ± 27.7 fluorescence intensity
IGF2BP3(1-2)
  binding signal: 21.2 ± 1.65 fluorescence intensity
RBM24
  binding signal: 596 ± 24 fluorescence intensity
TNRC4(3)
  binding signal: 69.3 ± 14.8 fluorescence intensity
RBM44
  binding signal: 20.7 ± 0.276 fluorescence intensity
RBM7
  binding signal: 22.1 ± 0.665 fluorescence intensity
RED1(1)/ADARB1
  binding signal: 40.73 ± 0.318 fluorescence intensity
KHDRBS1
  binding signal: 22.6 ± 1.88 fluorescence intensity
RBM3
  binding signal: 669 ± 18.7 fluorescence intensity
YTHDF3
  binding signal: 30 ± 0.891 fluorescence intensity
SFRS4
  binding signal: 20.4 ± 3.62 fluorescence intensity

## UGAGGUAGUAGGUUGUAUGGUU
VIGILIN(1-5)
  binding signal: 454 ± 17.2 fluorescence intensity
RBMX
  binding signal: 571 ± 25 fluorescence intensity
DUS2L
  binding signal: 47.2 ± 5.46 fluorescence intensity
NFAT90(2)/ILF3
  binding signal: 27.3 ± 2.02 fluorescence intensity
IGF2BP3(1-2)
  binding signal: 34.3 ± 8.59 fluorescence intensity
STAU2(1-2)
  binding signal: 74.1 ± 4.8 fluorescence intensity
RBM24
  binding signal: 1340 ± 23.1 fluorescence intensity
TNRC4(3)
  binding signal: 333 ± 23.4 fluorescence intensity
YTHDF2
  binding signal: 72.2 ± 12.5 fluorescence intensity
RBM44
  binding signal: 24.5 ± 2.6 fluorescence intensity
RBM7
  binding signal: 45.27 ± 0.0778 fluorescence intensity
RNPC2
  binding signal: 43.3 ± 11.8 fluorescence intensity
RBM12B(4)
  binding signal: 62 ± 3.02 fluorescence intensity
RED1(1)/ADARB1
  binding signal: 151 ± 4.54 fluorescence intensity
SON
  binding signal: 23.9 ± 4.74 fluorescence intensity
KHDRBS1
  binding signal: 25.6 ± 0.417 fluorescence intensity
RBM3
  binding signal: 1642 ± 12.9 fluorescence intensity
YTHDF3
  binding signal: 117 ± 1.29 fluorescence intensity
NOVA2(1-2)
  binding signal: 26.8 ± 4.61 fluorescence intensity
SFRS4
  binding signal: 206 ± 51.4 fluorescence intensity

## CAGUGCAAUGAUGAAAGGGCAU
VIGILIN(1-5)
  binding signal: 156 ± 8.85 fluorescence intensity
RBMX
  binding signal: 686 ± 37.1 fluorescence intensity
NFAT90(2)/ILF3
  binding signal: 23 ± 0.905 fluorescence intensity
IGF2BP3(1-2)
  binding signal: 43.1 ± 3.58 fluorescence intensity
STAU2(1-2)
  binding signal: 39.2 ± 1.2 fluorescence intensity
RBM24
  binding signal: 1450 ± 56.8 fluorescence intensity
TNRC4(3)
  binding signal: 85.6 ± 1 fluorescence intensity
YTHDF2
  binding signal: 30.8 ± 0.523 fluorescence intensity
RBM44
  binding signal: 21.2 ± 0.735 fluorescence intensity
RBM7
  binding signal: 34 ± 2.81 fluorescence intensity
RBM12B(4)
  binding signal: 38.8 ± 4.95 fluorescence intensity
RED1(1)/ADARB1
  binding signal: 67.57 ± 0.354 fluorescence intensity
KHDRBS1
  binding signal: 25.1 ± 9.81 fluorescence intensity
RBM3
  binding signal: 1390 ± 40.6 fluorescence intensity
YTHDF3
  binding signal: 52.8 ± 5.03 fluorescence intensity
NOVA2(1-2)
  binding signal: 71.4 ± 9.69 fluorescence intensity
SFRS4
  binding signal: 236 ± 1.78 fluorescence intensity

## AGAGGUAGUAGGUUGCAUAGUU
VIGILIN(1-5)
  binding signal: 173 ± 11.1 fluorescence intensity
RBMX
  binding signal: 963 ± 66.7 fluorescence intensity
DUS2L
  binding signal: 25.82 ± 0.0919 fluorescence intensity
NFAT90(2)/ILF3
  binding signal: 21.9 ± 1.63 fluorescence intensity
IGF2BP3(1-2)
  binding signal: 44.2 ± 2.91 fluorescence intensity
STAU2(1-2)
  binding signal: 53.6 ± 0.792 fluorescence intensity
RBM24
  binding signal: 1891 ± 18.8 fluorescence intensity
TNRC4(3)
  binding signal: 191 ± 21.4 fluorescence intensity
YTHDF2
  binding signal: 38.4 ± 3.27 fluorescence intensity
RBM7
  binding signal: 36.3 ± 3 fluorescence intensity
RNPC2
  binding signal: 27 ± 3 fluorescence intensity
RBM12B(4)
  binding signal: 23.2 ± 2.64 fluorescence intensity
RED1(1)/ADARB1
  binding signal: 152 ± 6.66 fluorescence intensity
SON
  binding signal: 20.1 ± 1.45 fluorescence intensity
KHDRBS1
  binding signal: 21.6 ± 3.36 fluorescence intensity
RBM3
  binding signal: 2295 ± 10 fluorescence intensity
YTHDF3
  binding signal: 60.7 ± 7.12 fluorescence intensity
NOVA2(1-2)
  binding signal: 151 ± 5.8 fluorescence intensity
SFRS4
  binding signal: 238 ± 11.7 fluorescence intensity

## UAGCUUAUCAGACUGAUGUUGA
VIGILIN(1-5)
  binding signal: 20.4 ± 2.57 fluorescence intensity
RBMX
  binding signal: 71.4 ± 18 fluorescence intensity
STAU2(1-2)
  binding signal: 20.4 ± 2.26 fluorescence intensity
RBM24
  binding signal: 1720 ± 109 fluorescence intensity
TNRC4(3)
  binding signal: 25 ± 0.665 fluorescence intensity
RBM3
  binding signal: 409 ± 132 fluorescence intensity
